Experimental data as given in PubChem BioAssay.
Inconclusive results are not listed.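 Rule for the calls, unless noted: active = GFP signal, as percent of the solvent control, above the screen mean plus 3 SD, about 149; inconclusive = no reading because the compound's own fluorescence upset strain identification; inactive = the rest.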

assay: modulators of LAP4-GFP expression in yeast, primary screen, S. cerevisiae, multiplex flow cytometry (AID 1873); settings: 3 h, at 10 µM, stronger effect = higher value

GFP response vs DMSO, inactive:
Fc1ccc(-n2cc(CNCCc3ccccn3)c(-c3ccccc3Cl)n2)cc1 106%
CO[C@@]1(NC(=O)Cc2cccs2)C(=O)N2C(C(=O)O)=C(COC(N)=O)CS[C@@H]21 83.6%
N#CCC(N)=C(C#N)C#N 82.5%
O=C(OCCN1CCOCC1)c1cccs1 94.7%
CC(=O)c1cc2c(cc1NC(=O)c1ccco1)OCCO2 120%
CC(C)NS(=O)(=O)c1ccc(OCC(=O)Nc2cccc(F)c2)cc1 89.3%
COc1ccc2[nH]c(CN3CCN(CC(C)C)C(CCO)C3)c(C)c2c1 (stereo not drawn) 105%
Cc1ccsc1C1NC(=O)c2ccccc2N1 (stereo not drawn) 93.1%
Fc1ccc(NC(=S)Nc2ccccc2Cl)cc1 78.7%
CCN1C(=O)C(CC(=O)Nc2ccc(F)cc2)N(Cc2ccco2)C1=S (stereo not drawn) 106%
Cc1ccc2c(c1C)NC(C(=O)O)C1CC=CC21 (stereo not drawn) 73.5%
c1cc(-c2ccncc2)ccn1 108%
NS(=O)(=O)c1ccc(CCNC(=O)C2CCCN2C(=O)OCc2ccccc2)cc1 (stereo not drawn) 77.6%
CC(C)CN1CCN(Cc2cccn2-c2ccccn2)CC1CCO (stereo not drawn) 80.3%
CC(C)COCC(CN(Cc1ccccc1)c1ccccc1)N1CCCC1 (stereo not drawn) 74.3%
CS(=O)(=O)NCc1ccc(C(=O)NCc2ccccc2)cc1 127%
COc1cc(NC(=S)NN2CCN(C)CC2)cc(OC)c1OC 92%
CC(=O)[C@@H]1[C@@H](C(=O)c2ccc(C)cc2)[C@]2(C(=O)Nc3ccccc32)[C@H]2C=Cc3cc(F)ccc3N12 117%
COC(=O)c1ccc(NC(=O)c2ccccc2SC)cc1 106%
O=C(Nc1nc2ccccc2s1)c1ccc(F)cc1 109%
CC(=O)N1c2ccccc2C(C)=CC1(C)C 104%
CCC(=O)Oc1ccc(C(=O)Nc2ccc([N+](=O)[O-])cc2)cc1 82.5%
C[C@]12CC[C@@H]3c4ccc(O)cc4CC[C@H]3[C@@H]1CC[C@@H]2O 132%
C=CCNc1nc2c(c(=O)n(C)c(=O)n2C)n1CC(=C)C 91.6%
COc1ccc(CN2CCCCC2C(=O)Nc2ccc(OC)c(OCC(C)C)c2)cc1OC (stereo not drawn) 90.7%
Cn1cc(C2N3CC4(C)CN2CC(C)(C3)C4=O)c2ccccc21 (stereo not drawn) 94%
Cc1ccc2nc(NC3=NC(CC(=O)O)C(=O)N3)nc(C)c2c1 (stereo not drawn) 93.3%
Cc1ccc(C2CC(=O)C(C=NCCN3CCN(CC(=O)Nc4cc(C)cc(C)c4)CC3)=C(O)C2)cc1 (stereo not drawn) 108%
NC(N)=NC(=O)Cc1c(Cl)cccc1Cl 99.9%
O=C(CCSc1ccccc1)N1CCCC1 104%
O=C(Nc1ccc(F)c([N+](=O)[O-])c1)c1ccc2c(c1)OCCO2 108%
Nc1ccc2cn[nH]c2c1 101%
CCN(CC)CC#CCOC(=O)C(O)(c1ccccc1)C1CCCCC1 (stereo not drawn) 83.1%
CC(C)CN1CCN(Cc2ccc(C#CC(C)(C)O)cc2)CC1CCO (stereo not drawn) 78.7%
Cc1ccccc1NC(=O)NCCc1c[nH]c2ccccc12 89.4%
C#CCN1C(=O)C(O)(c2c(C)[nH]c3ccccc23)c2ccccc21 (stereo not drawn) 103%
Cc1ccc(S(=O)(=O)N2CCC(C(=O)N[C@@H](C)C(=O)NC3CCS(=O)(=O)C3)CC2)cc1 (stereo partly drawn) 89.3%
CCNC(=O)c1c(N)sc2c1CCCCC2 90.5%
COc1ccccc1C(=O)Oc1ccc2c(c1)O/C(=C\c1ccncc1)C2=O 126%

assay: modulators of AGP1-GFP expression in yeast TOR pathway, primary screen, cell-based, multiplex flow cytometry, S. cerevisiae (AID 1887;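 active = GFP signal above the screen-wide mean plus 3 SD, that is over about 124.5% of the solvent control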;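 note: AGP1-GFP fusion strain of S. cerevisiae within a five-strain barcoded multiplex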); settings: 3 h, at 10 µM, stronger effect = higher value

GFP response, % of DMSO, inactive:
Fc1ccc(-n2cc(CNCCc3ccccn3)c(-c3ccccc3Cl)n2)cc1 107%
CO[C@@]1(NC(=O)Cc2cccs2)C(=O)N2C(C(=O)O)=C(COC(N)=O)CS[C@@H]21 119%
N#CCC(N)=C(C#N)C#N 91.7%
O=C(OCCN1CCOCC1)c1cccs1 103%
CC(=O)c1cc2c(cc1NC(=O)c1ccco1)OCCO2 110%
CC(C)NS(=O)(=O)c1ccc(OCC(=O)Nc2cccc(F)c2)cc1 92.4%
COc1ccc2[nH]c(CN3CCN(CC(C)C)C(CCO)C3)c(C)c2c1 (stereo not drawn) 98%
Cc1ccsc1C1NC(=O)c2ccccc2N1 (stereo not drawn) 93.8%
Fc1ccc(NC(=S)Nc2ccccc2Cl)cc1 93.1%
CCN1C(=O)C(CC(=O)Nc2ccc(F)cc2)N(Cc2ccco2)C1=S (stereo not drawn) 114%
Cc1ccc2c(c1C)NC(C(=O)O)C1CC=CC21 (stereo not drawn) 88.5%
c1cc(-c2ccncc2)ccn1 105%
NS(=O)(=O)c1ccc(CCNC(=O)C2CCCN2C(=O)OCc2ccccc2)cc1 (stereo not drawn) 103%
CC(C)CN1CCN(Cc2cccn2-c2ccccn2)CC1CCO (stereo not drawn) 95.9%
CC(C)COCC(CN(Cc1ccccc1)c1ccccc1)N1CCCC1 (stereo not drawn) 91.9%
CS(=O)(=O)NCc1ccc(C(=O)NCc2ccccc2)cc1 123%
COc1cc(NC(=S)NN2CCN(C)CC2)cc(OC)c1OC 106%
CC(=O)[C@@H]1[C@@H](C(=O)c2ccc(C)cc2)[C@]2(C(=O)Nc3ccccc32)[C@H]2C=Cc3cc(F)ccc3N12 100%
COC(=O)c1ccc(NC(=O)c2ccccc2SC)cc1 91.8%
O=C(Nc1nc2ccccc2s1)c1ccc(F)cc1 105%
CC(=O)N1c2ccccc2C(C)=CC1(C)C 125%
CCC(=O)Oc1ccc(C(=O)Nc2ccc([N+](=O)[O-])cc2)cc1 80.8%
C[C@]12CC[C@@H]3c4ccc(O)cc4CC[C@H]3[C@@H]1CC[C@@H]2O 98.6%
C=CCNc1nc2c(c(=O)n(C)c(=O)n2C)n1CC(=C)C 103%
COc1ccc(CN2CCCCC2C(=O)Nc2ccc(OC)c(OCC(C)C)c2)cc1OC (stereo not drawn) 104%
Cn1cc(C2N3CC4(C)CN2CC(C)(C3)C4=O)c2ccccc21 (stereo not drawn) 104%
Cc1ccc2nc(NC3=NC(CC(=O)O)C(=O)N3)nc(C)c2c1 (stereo not drawn) 106%
Cc1ccc(C2CC(=O)C(C=NCCN3CCN(CC(=O)Nc4cc(C)cc(C)c4)CC3)=C(O)C2)cc1 (stereo not drawn) 105%
NC(N)=NC(=O)Cc1c(Cl)cccc1Cl 101%
O=C(CCSc1ccccc1)N1CCCC1 112%
O=C(Nc1ccc(F)c([N+](=O)[O-])c1)c1ccc2c(c1)OCCO2 100%
Nc1ccc2cn[nH]c2c1 102%
CCN(CC)CC#CCOC(=O)C(O)(c1ccccc1)C1CCCCC1 (stereo not drawn) 91.2%
CC(C)CN1CCN(Cc2ccc(C#CC(C)(C)O)cc2)CC1CCO (stereo not drawn) 86.6%
Cc1ccccc1NC(=O)NCCc1c[nH]c2ccccc12 98.8%
C#CCN1C(=O)C(O)(c2c(C)[nH]c3ccccc23)c2ccccc21 (stereo not drawn) 100%
Cc1ccc(S(=O)(=O)N2CCC(C(=O)N[C@@H](C)C(=O)NC3CCS(=O)(=O)C3)CC2)cc1 (stereo partly drawn) 96.3%
CCNC(=O)c1c(N)sc2c1CCCCC2 94.9%
COc1ccccc1C(=O)Oc1ccc2c(c1)O/C(=C\c1ccncc1)C2=O 105%
